The list is not random: actives were taken first. Their share in the collection is about 13%.
G9a inh: qHTS Assay for Inhibitors of Histone Lysine Methyltransferase G9a; Histone-lysine N-methyltransferase EHMT2 (Homo sapiens), Q96KQ7; G9a H3K9 monomethylation, AlphaScreen, 2 h; Potency, µM (titrated, usually from 102 µM), without a hit: at the top dose activity, negative = inhibition, hits mostly inhibitors; hit rate 8.8% among 350,000; further: potency means the concentration at half of the fitted maximal effect; on the % scale 0 is the no-effect control and ±100 the full control effect; nearly all actives have a fitted effect of over 75% in size
Target sequence (Q96KQ7 913-1193 limits assumed): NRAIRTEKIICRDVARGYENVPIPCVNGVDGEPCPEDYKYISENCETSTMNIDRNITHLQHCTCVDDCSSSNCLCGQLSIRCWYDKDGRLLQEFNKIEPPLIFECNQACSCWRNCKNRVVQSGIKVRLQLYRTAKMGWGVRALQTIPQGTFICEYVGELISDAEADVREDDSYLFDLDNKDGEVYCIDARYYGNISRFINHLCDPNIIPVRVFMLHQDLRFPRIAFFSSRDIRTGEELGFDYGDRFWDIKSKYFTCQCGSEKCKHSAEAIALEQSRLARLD
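Enzyme 20 nM + cpd, 15 min RT; add b-H3K9 pep 500 nM / SAM 20 uM; 2 h RT; anti-H3K9me1 Ab 0.5 ug/mL + SA donor / anti-rabbit acceptor beads 20 ug/mL each, 10 min; AlphaScreen read.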
miR-21 act: qHTS Assay for Modulators of miRNAs and/orActivators of miR-21 | HeLa miR-21 FLuc reporter, luciferase, 48 h | Potency, µM (series often up to 38.3 µM), for inactives: at the top dose activity change, positive = activation, actives largely listed as activators | 340,000 tested, under 10 active | AID 2288, 2010;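 further: % of control where 0% means no effect; miR-21 action dims this reporter so a rising signal means less miR-21 action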
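HeLa cells endogenously expressing miR-21, stably carrying CMV-driven firefly luciferase with a downstream miR-21 binding site, 2000 cells/well. Titrations up to approximately 40 uM, 48 hours; luciferase luminescence read.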
Sfp inh: qHTS Assay for Inhibitors of Bacillus subtilis Sfp phosphopantetheinyl transferase (PPTase); 4'-phosphopantetheinyl transferase ffp (Bacillus subtilis), Q9F4F7; Biochemical Sfp PPTase activity, qHTS; Potency, µM, for the others: largest response in the series, negative = inhibition, most hits filed as inhibitors; hit rate 3.5% among 310,000; AID 1490, 2009;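 further: the enzyme is Sfp with the accession as filed and its product quenches rhodamine fluorescence; potency means the concentration at half of the fitted maximal effect; 0% = enzyme reaction without inhibitor and -100% = no enzyme wells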
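Reaction rates are the 30-min fluorescence difference (ex 525, em 598 nm) in wells containing 15 nM Sfp, 5 uM rhodamine-CoA and 12.5 uM BHQ-2-YbbR at pH 7.6 with 10 mM MgCl2.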
KDM4E inh: qHTS Assay for Inhibitors of Human Jumonji Domain Containing 2E (JMJD2E); AID 2147, 2009; Lysine-specific demethylase 4E (Homo sapiens), B2RXH2; hit rate 1.6% among 230,000; Potency, µM (titrated, usually from 57.1 µM), for the others: at the top dose activity change, negative = inhibition, usual class: inhibitors; JMJD2E catalytic domain, FDH-coupled NADH fluorescence (FDH is formaldehyde dehydrogenase);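 further: potency means the concentration at half of the fitted maximal effect; 0% = wells with enzyme and -100% = buffer wells without enzyme; nearly all actives have a fitted effect of over 50% in size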
ALDH1A1 block: qHTS Assay for Inhibitors of Aldehyde Dehydrogenase 1 (ALDH1A1); Aldehyde dehydrogenase 1A1 (Homo sapiens), P00352; Purified ALDH1A1, NADH fluorescence, propionaldehyde substrate; Potency, µM (highest dose often 75.3 µM), for inactives: at the top dose activity, negative = inhibition, most hits filed as inhibitors; hit rate 7.3% among 220,000; active means well fitted inhibition curve with a large enough effect, not every such curve was filed as active; inconclusive means small, poorly fitted or top-dose-only effect, or another doubt; inactive means no such curve, though single readings can be large or run the other way;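 further: potency means the concentration at half of the fitted maximal effect; plate controls were no enzyme wells and a reference inhibitor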
Lamin A splicing: qHTS Assay for Modulators of Lamin A Splicing; HeLa LMNA splicing GFP/RFP minigene ratio, 48 h; Potency, µM (top dose mostly 46.1 µM), for the others: at the highest dose ratio change, negative = inhibition, actives largely listed as inhibitors; hit rate 0.01% among 200,000; AID 1487, 2009; active means well fitted inhibition curve with a large enough effect in the signal ratio, with a control signal flat, not every such curve was filed as active; inconclusive means small, poorly fitted or top-dose-only effect, or effect the other way, or a change in a side signal; the % refers to the signal ratio; further: potency means the concentration at half of the fitted maximal effect; on the % scale 0 is the no-effect control and ±100 the full control effect
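Read-out is the ratio of GFP to DsRed2 object intensity, acquired by 488 nm laser-scanning cytometry on HeLa lamin A-EGFP minigene reporter cells. Compound incubation 48 hrs at 37 °C in Opti-MEM with 2% FBS; DMSO 0.5% final.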
Active calls of the source: *; [ ] = another dose, or the depositor's remark. Unless noted, the call rests on the fitted dose curve; in most records, active means well fitted curve in the direction sought with a large enough effect; inconclusive means small, poorly fitted or top-dose-only effect, or another doubt; inactive means no such curve, though single readings can be large; an effect the other way counts as inactive or inconclusive.

Cc1cc(C)n(CC(O)Cn2c(C)c(C)c3ccccc32)n1 (stereo not drawn) was read as G9a inh 13µM*, miR-21 act -4%, Sfp inh -26%, KDM4E inh inconclusive, ALDH1A1 block inconclusive and Lamin A splicing -14%.
CCOc1cc(-c2nnc(SCC(=O)NCCCOC)nc2-c2ccc(OC)c(OCC)c2)ccc1OC was read as G9a inh inconclusive, miR-21 act 28% and Lamin A splicing inconclusive.
For Cc1ccc(C2CC2c2n[nH]c(=S)n2-c2ccc(C)cc2)cc1 (stereo not drawn) the results were G9a inh 0.63µM*, miR-21 act -10%, Sfp inh 7%, KDM4E inh -4%, ALDH1A1 block inconclusive and Lamin A splicing -6%.
`C=CCNC(=S)NNc1nc(Nc2ccccc2)nc(N2CCCCC2)n1` gave G9a inh inconclusive, miR-21 act 7%, Sfp inh 25%, KDM4E inh 1%, ALDH1A1 block 16µM* and Lamin A splicing 6%[46 µM].
`COc1cc(/C=N/N(C)c2ccccc2)ccc1O` gave G9a inh 14µM*, miR-21 act -65%, Sfp inh -9%, KDM4E inh -1%, ALDH1A1 block 1% and Lamin A splicing inconclusive.
Screening O=[N+]([O-])c1cc(Cc2ccccc2)cc(C=Nc2ccc(N3CCOCC3)cc2)c1O returned G9a inh -14%[59 µM], miR-21 act -4%, Sfp inh -17%, KDM4E inh 16µM*, ALDH1A1 block inconclusive and Lamin A splicing inconclusive.
`O=C(O)c1ccc2nc(C(F)(F)F)[nH]c2c1` gave G9a inh -4%[59 µM], miR-21 act -4%, Sfp inh -2%, KDM4E inh 2%, ALDH1A1 block 4% and Lamin A splicing 1%.
For O=C(NCCc1ccccc1)C(=O)NCC1OCCCN1S(=O)(=O)c1cccs1 (stereo not drawn) the results were G9a inh 102%, miR-21 act -4% and Sfp inh 11%.
Screening Cc1c(CCOC(=O)c2cc([N+](=O)[O-])cc([N+](=O)[O-])c2)sc[n+]1CC(=O)c1ccc(Br)cc1 returned G9a inh 2.5µM*, miR-21 act -5%, Sfp inh inconclusive, KDM4E inh inconclusive, ALDH1A1 block 2.5µM* and Lamin A splicing 27%[46 µM].
Screening CSCc1cccc(C(=O)OC(C)C(=O)Nc2c(C)n(C)n(-c3ccccc3)c2=O)c1 (stereo not drawn) returned G9a inh 8.9µM*.
Screening CCOc1ccc(NC(=O)c2c(NC(=O)c3ccccc3Br)sc3c2CCC(C)C3)cc1 (stereo not drawn) returned G9a inh 27%[59 µM] and miR-21 act 2%.
Screening CCN(Cc1ccccc1)C(=O)CCS(=O)(=O)c1cc(Br)cc2c1N(C(=O)C1CC1)CC2 returned G9a inh -17%[59 µM] and miR-21 act 6%.
For Cc1ccc(CNS(=O)(=O)c2ccc3[nH]c4c(c3c2)CCCCC4)cc1 the results were G9a inh -53%[59 µM], miR-21 act 11% and Lamin A splicing inconclusive.
`CCC[C@@H]1C[C@@]1(CCC)C(NC(=O)c1ccco1)c1ccc(Cl)cc1` (stereo partly drawn) gave Sfp inh 12%, KDM4E inh -6% and ALDH1A1 block 0%.
`CCN1CCN(c2cc(C)c3cc(NC(=S)N(CC)CC)ccc3n2)CC1` gave G9a inh 35µM*, miR-21 act 5%, Sfp inh 4%, KDM4E inh inconclusive and ALDH1A1 block -4%.
O=C1Nc2ccccc2C1C(C[N+](=O)[O-])c1ccccn1 (stereo not drawn) was read as G9a inh 35µM*, miR-21 act 0% and Sfp inh -7%.
`O=C(CCN1C(=O)c2ccccc2C1=O)NCc1ccc(Cl)cc1` gave G9a inh 20%, miR-21 act 1% and Sfp inh -3%.

Screening data deposited in PubChem by National Center for Advancing Translational Sciences (NCATS).
